Bioassay records (PubChem BioAssay)
An excerpt weighted towards active compounds, which were near 12% of everything screened.
Pf growth 96h: P. falciparum growth inhibition at 96 hours | P. falciparum luciferase reporter growth, 96 h | Potency, µM (doses to about 28.7 µM), inactives show at the highest dose activity change, negative = inhibition, usual class: inhibitors | hit rate 6.9% among 320,000; further: on the % scale 0 is the no-effect control and ±100 the full control effect
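Infected RBCs, 2% Hct / 0.05% parasitemia final; luciferase-reporter P. falciparum; cpd 96 h, 37 C, 5% CO2; luciferase detection reagent; luminescence.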
Sm TGR inh: blocks Schistosoma mansoni thioredoxin glutathione reductase; purified TGR, DTNB reduction, TNB absorbance 405 nm; hit rate 3% among 360,000; Potency, µM (top dose mostly 114 µM), without a hit: at the highest dose activity change, negative = inhibition, most hits filed as inhibitors; further: on the % scale 0 is the no-effect control and ±100 the full control effect; nearly all actives have a fitted effect of over 60% in size
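Kinetic colorimetric format: TGR-catalysed, NADPH-driven DTNB reduction monitored via TNB absorbance. Enzyme dispensed at 20 nM; compound exposure 15 min at room temperature before reaction start.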
Pf growth 48h: inhibits P. falciparum growth in the first generation, 48 h. P. falciparum luciferase growth in erythrocytes, 48 h. Potency, µM (titrated, usually from 28.7 µM), without a hit: at the highest dose activity change, negative = inhibition, usual class: inhibitors. hit rate 5.9% among 310,000. AID 504832; further: on the % scale 0 is the no-effect control and ±100 the full control effect
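In quantitative HTS format, infected erythrocytes bearing luciferase-reporter parasites were treated for a single generation at 37 C. Luminescence after adding detection reagent served as the growth measure.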
SARS PLP yeast: SARS-CoV PLP inhibition in yeast. hit rate 0.19% among 330,000. S. cerevisiae expressing SARS-CoV PLpro, growth rescue. Potency, µM (doses to about 32.9 µM), without a hit: top-dose activity, positive = growth rescue, actives largely listed as activators; calls by dose curve; further: 0% is about no effect; nearly all actives have a fitted effect of over 55% in size
Numbers without * were called inactive; i = inactive; ? = inconclusive; nt = no result given; [ ] = remark or other dose. Unless noted, the call rests on the fitted dose curve; in most records, active means well fitted curve in the direction sought with a large enough effect; inconclusive means small, poorly fitted or top-dose-only effect, or another doubt; inactive means no such curve, though single readings can be large; an effect the other way counts as inactive or inconclusive. Potency means the concentration at half of the fitted maximal effect.

SMILES	Pf growth 96h	Sm TGR inh	Pf growth 48h	SARS PLP yeast
COc1ccc(C(C(=O)NC2CCCC2)N(C(=O)c2snc(-c3ccc(F)cc3)c2N)c2ccc(F)cc2)cc1 (stereo unspecified)	-4%	-28%	?	5%
COc1ccc(N(C(=O)c2snc(C(N)=O)c2N)C(C(=O)NC2CCCC2)c2ccc(F)cc2)c(OC)c1 (stereo unspecified)	219%	7%	?	0%
Cc1cc(C)cc(-c2nnc(SCC(=O)N3CCN(C(=O)c4ccco4)CC3)o2)c1	12µM*	-10%	?	5%
COc1cc2c(-c3cc(Br)ccc3O)nc3c(c(C)nn3-c3ccccc3)c2cc1OC	nt	-7%	nt	nt
Cn1c(SCc2cccc(C#N)c2)nc2ccccc2c1=O	69%	-14%	10µM*	-1%
Cc1ccc(-c2cc(C(F)F)n3ncc(C(=O)N4CCCCC4c4cccnc4)c3n2)cc1 (stereo unspecified)	4.1µM*	nt	1.7µM*	-1%
CCSc1nnc(-c2ccccc2SC)o1	8.3µM*	2%	i	1%
O=C(NC1CCCCC1)Oc1cc2oc(=O)sc2cc1Br	-14%	3.2µM*	12%	-19%
O=C1CNC(=S)N1CCc1ccccc1Cl	13%	-8%	6%	2%
CC1CCN(S(=O)(=O)c2ccc3c(c2)N(CC(=O)NCCCN2CCCC(C)C2)C(=O)CO3)CC1 (stereo unspecified)	12µM*	-21%	-15%	nt
COc1ccc(C2C(C(C)=O)=C(C)N=c3s/c(=C/c4ccc5c(c4)OCO5)c(=O)n32)cc1 (stereo unspecified)	?	-10%	13µM*	-7%
Cc1nc2ccc(NC(=S)NCc3ccccc3)cc2nc1C	-4%	40µM*	47%	0%
Cc1cc(Cl)cc(Cl)c1OCCOc1cccc2cccnc12	4.1µM*	-13%	nt	0%
Cc1nn(CC(=O)N/N=C/c2cccs2)c(C)c1[N+](=O)[O-]	38%	0%	7%	0%
Cc1ccc(C)c(NC(=O)CSc2ccc(-c3ccco3)nn2)c1	?	13µM*	-1%	?
O=C(CSc1nc2cc([N+](=O)[O-])ccc2n1-c1ccccc1)NCc1ccc2c(c1)OCO2	10µM*	-20%	-22%	11%
COc1ccccc1N1CCN(Cc2ccc(O)c3ncccc23)CC1	nt	50µM*	2.6µM*	14%
CC(C(=O)NC1CCCCCC1)c1ccc([N+](=O)[O-])cc1 (stereo unspecified)	8.3µM*	-27%	-17%	-1%
CCOc1ccc(-c2cc3c(=O)n(Cc4nc(-c5ccc(OC)cc5OC)oc4C)ccn3n2)cc1Cl	nt	6%	nt	nt
COC(=O)c1ccccc1NC1=C/C(=N\S(=O)(=O)c2cccs2)c2ccccc2C1=O	0.66µM*	?	nt	-12%
Cc1ccc(C(=O)C(C)OC(=O)CN2C(=O)NC3(CCCC3)C2=O)cc1 (stereo unspecified)	62%	0%	36%	5%
O=C1NC(=Nc2ccc(Cl)cc2)SC1Cc1cc(Cl)ccc1Cl (stereo unspecified)	?	4%	-12%	0%
COc1ccccc1C(=O)Nc1cccc(OCc2cc(=O)n3ccccc3n2)c1	nt	2%	nt	nt
O=C1CSC2=NCN(c3ccc4c(c3)OCO4)CN12	nt	?	28%	4%
CC1CCN(CC(=O)Nc2cccc([N+](=O)[O-])c2)CC1	145%	-16%	2%	1%
SMILES	Pf growth 96h	Sm TGR inh	Pf growth 48h	SARS PLP yeast
CN(c1ccccc1)S(=O)(=O)c1cccc(C(=O)Nc2ccc(N3CCOCC3)cc2)c1	?	-1%	?	0%
CCOc1cc(/C=C/c2cccc[n+]2C)ccc1O	8.3µM*	-5%	9.3µM*	-3%
O=C(O)CCn1ccc2cc(S(=O)(=O)N3CCCCCC3)ccc21	6%	0%	6%	3%
O=C(/C=C/c1ccco1)N1CCN(S(=O)(=O)c2ccccc2)CC1	nt	nt	nt	-1%
Cc1ccc(S(=O)(=O)N2CCN(c3cccc(C)c3)CC2)cc1	?	-15%	20%	6%
O=C(CN1C2=NCCCN2c2ccccc21)c1cccc(Br)c1	?	-14%	?	-5%
CC(C)(C)CC(=O)Nc1cc(S(=O)(=O)N2CCOCC2)ccc1N1CCCC1	1%	-11%	-11%	0%
CN(C)CCCN(C(=O)c1ccc(S(=O)(=O)N(C)C2CCCCC2)cc1)c1nc2ccc(Br)cc2s1	?	3%	13µM*	0%
O=C(CCNS(=O)(=O)c1ccc2c(c1)CCN2C(=O)C1CC1)N1CCN(c2ccc(F)cc2)CC1	nt	-17%	nt	nt
O=C(CSc1nc(-c2cccs2)cc(C(F)(F)F)n1)Nc1ccccc1Cl	nt	3%	nt	nt
O=C(CCC(=O)N1CCCc2ccccc21)N1CCN(S(=O)(=O)c2ccccc2)CC1	27%	-2%	?	-4%
OCCN1CCN(CC(O)COc2ccc(Cl)cc2)CC1 (stereo unspecified)	9%	-7%	5%	0%
O=C(c1ccc(COc2ccccc2)o1)N1CCN(S(=O)(=O)c2ccccc2Cl)CC1	?	-1%	13µM*	-16%
Cc1ccc(-c2nnc(-n3nc(C)cc3C)c3ccccc23)cc1	-68%	-1%	-8%	-7%
CCC(Sc1nc(C)cc(C)n1)C(=O)Nc1nccs1 (stereo unspecified)	13µM*	-9%	?	7%
CC(C)Cn1c(/C=C/c2ccco2)nc2ccccc21	?	7.9µM*	18%	-28%
CCn1c(Oc2ccc(F)cc2F)nc2c1c(=O)n(C)c(=O)n2C	nt	-8%	nt	nt
O=C(CSc1ccc(-c2ccco2)nn1)NC1CCCC1	13%	18µM*	1%	-3%
CN1CCN(C(CNC(=O)C(=O)Nc2cccc(Cl)c2)c2ccc3c(c2)OCO3)CC1 (stereo unspecified)	nt	7%	nt	nt
COc1cc(CNc2cccc3[nH]c(C(F)(F)F)nc23)cc(OC)c1	24%	22µM*	2.1µM*	2%
Cc1ccc(-c2nc(C)c(CCNS(=O)(=O)c3ccccc3F)s2)cc1	nt	1%	nt	nt
CC1(C)Cc2noc(N)c2C(C)(C)N1O	5%	2.8µM*	-16%	-6%
CCOCCOc1cccc(C(=O)NC(c2ccccc2)c2ccccc2)c1	2.1µM*	9%	?	-4%
CCc1ccc(N(CC(=O)Nc2ccccc2C(=O)N2CCCC2)S(C)(=O)=O)cc1	1%	2%	-2%	4%
COc1ccc(S(=O)(=O)N(Cc2ccccc2)c2ccccc2C(=O)O)cc1	13µM*	9%	2%	-4%
Cc1cc(C)nc(/N=C(\N)Nc2ccc(OCCC(C)C)cc2)n1	?	55%	10µM*	1%
COc1ccc2[nH]c(C)c(CCN(Cc3cccs3)C(=S)Nc3ccccc3)c2c1	0.41µM*	-22%	0.83µM*	-1%
COc1cc(OC)c(N(C)S(=O)(=O)c2cccc(C(=O)Nc3nccs3)c2)cc1Cl	nt	nt	nt	-23%
O=C(NCC1CCCC(CNC(=O)N2CCc3ccccc32)C1)N1CCc2ccccc21 (stereo unspecified)	5.9µM*	-11%	nt	5%
